In PMC4242493, “Sequence specificity incompletely defines the genome-wide occupancy of Myc” one finds binding signal data, which are given here for 174 sequences.

In all, about 33,000 sequences were measured (“normalized occupancy”: median about 0.075, highest 2% from about 0.095 on). The list comes from a sample in which the highest values are over-represented; it also holds similar and randomly drawn sequences.

MaxL homodimer, sequence (P61244 whole entry): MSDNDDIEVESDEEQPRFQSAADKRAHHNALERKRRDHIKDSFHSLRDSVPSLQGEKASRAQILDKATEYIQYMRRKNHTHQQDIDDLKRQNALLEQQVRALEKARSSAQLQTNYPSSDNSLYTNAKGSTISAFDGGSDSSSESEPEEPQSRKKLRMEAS

In the assay the target is MaxL homodimer (Homo sapiens, UniProt P61244 1-160). Put plainly: universal protein-binding microarray (PBM); PBS-based mixture, 10 nM His-tagged protein dimer, 2% milk, 200 ng/uL BSA, 50 ng/uL salmon testes DNA, 0.02% TX-100; detection with Alexa 488 anti-His antibody;; high values mean tight binding. Particulars: protein: recombinant; tags: C-terminal His-tag (pET21a); chain copies: 2; dsDNA, one strand shown. The gist of the method:
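A His-tagged protein dimer at 10 nM was incubated on Agilent 4 x 44 K arrays of the 'all 10-mer' universal design, then labelled with 10 ng/μL fluorophore-conjugated anti-His antibody and scanned on a GenePix 4400A. A fluorescence intensity was assigned to each 8-mer. Binding occupancy is each such intensity normalised to that of the highest-ranked one.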
For the sequence TTCTCAAA, the binding signal is 0.0808 normalized occupancy.
The result for CACAGCAA reads 0.0762 normalized occupancy.
To CAGATGCG belongs 0.078 normalized occupancy; to ACACGAGC, 0.0815 normalized occupancy; to CCACGCCG, 0.0985 normalized occupancy.
Take ATACACGC: the binding signal turned out to be 0.102 normalized occupancy.
To GCGACAGA belongs 0.0794 normalized occupancy; to ACCACGTG, 0.773 normalized occupancy.
On to CATGAGGA, for which the binding signal was 0.106 normalized occupancy.
As for AGAGCATG, the binding signal stood at 0.0989 normalized occupancy.
In the case of GACACGCC, the binding signal was found to be 0.0849 normalized occupancy.
With GACGGCGA, the binding signal came to 0.0752 normalized occupancy.
The result for AACGTTGT reads 0.0817 normalized occupancy; that for ATCACATC, 0.0862 normalized occupancy.
The result for ATAACACA reads 0.0874 normalized occupancy.
As to ACACCTGC, the binding signal came to 0.0956 normalized occupancy.
For GCATATCC, the binding signal came out at 0.0834 normalized occupancy.
The result for TCAGCTGA reads 0.0752 normalized occupancy.
CCATGTCG: the binding signal is 0.0843 normalized occupancy.
With ATGCATGG, the binding signal amounted to 0.0969 normalized occupancy.
The result for AGTACAGG reads 0.0787 normalized occupancy.
GCACATGA: the binding signal amounted to 0.12 normalized occupancy.
With AAAATCTC, the binding signal came out at 0.0762 normalized occupancy.
The result for AGCACGCT reads 0.104 normalized occupancy; that for CAAGCGTG, 0.104 normalized occupancy; that for ACTAACAA, 0.0766 normalized occupancy.
Consider GCGTGGAC, for which the binding signal is 0.0976 normalized occupancy.
To ACATTTTG belongs 0.0837 normalized occupancy.
As for AAATGCAT, the binding signal amounted to 0.079 normalized occupancy.
TATTCCGA: the binding signal worked out at 0.072 normalized occupancy.
To CGCTCTAA belongs 0.0739 normalized occupancy; to CATGGAGG, 0.0891 normalized occupancy; to TCACGTGA, 0.19 normalized occupancy.
Turning to AATGAACC, the binding signal was determined as 0.0718 normalized occupancy.
As for ACACGTTC, the binding signal was 0.102 normalized occupancy.
CAATGAGC: the binding signal was determined as 0.074 normalized occupancy.
GATGACCA: the binding signal turned out to be 0.0763 normalized occupancy.
For the sequence AGAACGAC, the binding signal came to 0.0774 normalized occupancy.
The result for ACTTTAGG reads 0.073 normalized occupancy; that for CCTGCATC, 0.0807 normalized occupancy; that for GGACCCCA, 0.0794 normalized occupancy.
TTCATAAA: the binding signal was 0.0768 normalized occupancy.
AGCATTCA: the binding signal amounted to 0.0761 normalized occupancy.
For ACCCTGCA, the binding signal came to 0.0751 normalized occupancy.
The result for CATTCAGC reads 0.0725 normalized occupancy.
For ACCGCGTG, the binding signal is 0.182 normalized occupancy.
The result for AGCATGCA reads 0.114 normalized occupancy.
Take GCATGTAC: the binding signal came to 0.0973 normalized occupancy.
Take CTAAGGTC: the binding signal stood at 0.0732 normalized occupancy.
To CATGGCAA belongs 0.0963 normalized occupancy; to ATGGTAGG, 0.0818 normalized occupancy.
Take AGATTGGA: the binding signal is 0.0757 normalized occupancy.
Regarding CGCCGAAA, the binding signal was found to be 0.0723 normalized occupancy.
Consider ACCCACCG, for which the binding signal worked out at 0.0804 normalized occupancy.
To GCTACCAA belongs 0.0737 normalized occupancy.
CTTGATGA: the binding signal was 0.0755 normalized occupancy.
As to AGACGTTA, the binding signal was determined as 0.0775 normalized occupancy.
For the sequence CCCACAGC, the binding signal is 0.0741 normalized occupancy.
For CGGCAAGC, the binding signal is 0.0718 normalized occupancy.
Turning to AACGCAAG, the binding signal came out at 0.073 normalized occupancy.
In the case of GTTTCCTA, the binding signal was found to be 0.0787 normalized occupancy.
As for CGCGTGCC, the binding signal was 0.118 normalized occupancy.
As to ACACATCC, the binding signal amounted to 0.0784 normalized occupancy.
Regarding CGTTGAGC, the binding signal came to 0.0723 normalized occupancy.
In the case of GATTTTTA, the binding signal was determined as 0.0759 normalized occupancy.
As for GACATGGA, the binding signal was determined as 0.0844 normalized occupancy.
Take GTATGCCA: the binding signal turned out to be 0.0806 normalized occupancy.
Turning to AAGCATCC, the binding signal was determined as 0.0817 normalized occupancy.
With CGTGTGTA, the binding signal was found to be 0.0944 normalized occupancy.
Consider GCCGTGCA, for which the binding signal stood at 0.0768 normalized occupancy.
Consider AACGAGTA, for which the binding signal was 0.077 normalized occupancy.
Take ATAAGTAA: the binding signal stood at 0.0793 normalized occupancy.
As to AGTCGCAA, the binding signal amounted to 0.0744 normalized occupancy.
On to GAACATGA, for which the binding signal stood at 0.0904 normalized occupancy.
Regarding GAGCGTGC, the binding signal is 0.0887 normalized occupancy.
To AGCGTGTG belongs 0.0954 normalized occupancy; to AAACGAAG, 0.0718 normalized occupancy.
Take CCCCACGG: the binding signal stood at 0.0843 normalized occupancy.
With AGATGTTA, the binding signal was found to be 0.0811 normalized occupancy.
In the case of AATGCAGG, the binding signal stood at 0.08 normalized occupancy.
Consider CAAGAGGG, for which the binding signal stood at 0.0744 normalized occupancy.
With CCATATGA, the binding signal is 0.0926 normalized occupancy.
With CATGGGGA, the binding signal is 0.1 normalized occupancy.
ATGACTTG: the binding signal is 0.0818 normalized occupancy.
Turning to CGTGACCC, the binding signal turned out to be 0.0843 normalized occupancy.
For the sequence CGCTGACA, the binding signal amounted to 0.0773 normalized occupancy.
The result for ACCCACGT reads 0.0984 normalized occupancy; that for CCGCGTAA, 0.0729 normalized occupancy.
As to ACATGTTA, the binding signal was 0.0993 normalized occupancy.
To CATCCCCG belongs 0.0773 normalized occupancy; to TGCATGCA, 0.1 normalized occupancy; to AACATGAG, 0.0999 normalized occupancy.
As to GTACGCTA, the binding signal was determined as 0.0796 normalized occupancy.
Turning to AATTTTTG, the binding signal came to 0.0733 normalized occupancy.
Turning to AACGCGTA, the binding signal was 0.0792 normalized occupancy.
Turning to CACAGTCA, the binding signal stood at 0.0797 normalized occupancy.
The result for AAAATTAG reads 0.0735 normalized occupancy; that for ACGTGAGC, 0.107 normalized occupancy.
To ACACACGC belongs 0.103 normalized occupancy; to ATTGCGAA, 0.074 normalized occupancy.
To TACGTTGA belongs 0.082 normalized occupancy.
In the case of GTCGCTGA, the binding signal is 0.0755 normalized occupancy.
As to ATCTATTG, the binding signal turned out to be 0.078 normalized occupancy.
As to ACCGCGTA, the binding signal stood at 0.0727 normalized occupancy.
For ACAACACC, the binding signal was 0.0812 normalized occupancy.
As for CAGGCCTG, the binding signal was 0.0765 normalized occupancy.
In the case of AGATGTGA, the binding signal was determined as 0.085 normalized occupancy.
Turning to CAAATGCG, the binding signal is 0.0791 normalized occupancy.
The result for CGTACGGC reads 0.0778 normalized occupancy; that for CCCTCGAA, 0.0795 normalized occupancy; that for ATGTGTCG, 0.0903 normalized occupancy.
AGAACGCA: the binding signal came to 0.0762 normalized occupancy.
The result for CCTGCGCA reads 0.0738 normalized occupancy.
For the sequence ATAGCGAA, the binding signal came out at 0.0727 normalized occupancy.
In the case of CTAATGTA, the binding signal amounted to 0.078 normalized occupancy.
The result for AGGTAACC reads 0.0749 normalized occupancy; that for ATAGAATC, 0.0826 normalized occupancy; that for TATCTTAA, 0.0728 normalized occupancy.
Take ATAACGTA: the binding signal came out at 0.0784 normalized occupancy.
Regarding AACGTTGC, the binding signal was determined as 0.0766 normalized occupancy.
For ATTCGAGG, the binding signal is 0.0723 normalized occupancy.
On to ATAAGAGG, for which the binding signal amounted to 0.073 normalized occupancy.
For the sequence CACCATGC, the binding signal was 0.108 normalized occupancy.
The result for GACGCCTC reads 0.0726 normalized occupancy; that for CTATGCAG, 0.0757 normalized occupancy.
As to ATACCACA, the binding signal was 0.089 normalized occupancy.
To CCCCATTC belongs 0.0826 normalized occupancy.
The result for ATCCGTGG reads 0.078 normalized occupancy.
The result for ATGTTCAG reads 0.0809 normalized occupancy.
As for CAGTAAAC, the binding signal turned out to be 0.0746 normalized occupancy.
With AATGCGAC, the binding signal came to 0.0782 normalized occupancy.
As to CTCAACAA, the binding signal was 0.0728 normalized occupancy.
Take ACGCGCGG: the binding signal turned out to be 0.0929 normalized occupancy.
Regarding ACCATGGA, the binding signal came to 0.0861 normalized occupancy.
Take GCGTGGCA: the binding signal came to 0.121 normalized occupancy.
For the sequence CTGTCGTA, the binding signal came to 0.0747 normalized occupancy.
To GATGCCCA belongs 0.0798 normalized occupancy; to AGGTGACG, 0.075 normalized occupancy; to ACTGTAAT, 0.0778 normalized occupancy.
With TGTTACAA, the binding signal stood at 0.0777 normalized occupancy.
For CAGCATAA, the binding signal was 0.0808 normalized occupancy.
As to ATGAAGCG, the binding signal was determined as 0.0749 normalized occupancy.
Take GGCCACTA: the binding signal amounted to 0.0777 normalized occupancy.
On to CTTCCCCA, for which the binding signal is 0.0787 normalized occupancy.
As to CACGTTAC, the binding signal was 0.115 normalized occupancy.
As to CAGCAATG, the binding signal amounted to 0.082 normalized occupancy.
Take ACGCGTGA: the binding signal came to 0.114 normalized occupancy.
The result for ACTCATGC reads 0.0969 normalized occupancy; that for AGTGCACA, 0.0838 normalized occupancy.
On to ACTCGTGC, for which the binding signal was 0.0933 normalized occupancy.
GAGTGCAC: the binding signal was 0.082 normalized occupancy.
Consider GCTACGAC, for which the binding signal was determined as 0.078 normalized occupancy.
To AAGTGAGG belongs 0.0763 normalized occupancy; to CATATTGA, 0.0806 normalized occupancy; to ACAACGTA, 0.077 normalized occupancy.
The result for GTACTACA reads 0.0864 normalized occupancy; that for AGAGTTAA, 0.0737 normalized occupancy.
To ACCCCGTA belongs 0.0818 normalized occupancy.
On to ACGCACGT, for which the binding signal was 0.0986 normalized occupancy.
Consider ATATGATC, for which the binding signal worked out at 0.0857 normalized occupancy.
Turning to GGCATGCA, the binding signal was 0.109 normalized occupancy.
As to AAGAGCAC, the binding signal came to 0.0774 normalized occupancy.
Take CTGACCTC: the binding signal was 0.0774 normalized occupancy.
As to CCGCGTAC, the binding signal stood at 0.0726 normalized occupancy.
For AAACGCGG, the binding signal was found to be 0.0761 normalized occupancy.
Regarding GTGTCGTA, the binding signal stood at 0.0815 normalized occupancy.
As for GCATGCAA, the binding signal came out at 0.0988 normalized occupancy.
For the sequence GACATTGC, the binding signal is 0.0757 normalized occupancy.
Regarding GTGCATCA, the binding signal was 0.0868 normalized occupancy.
Take CGTACACG: the binding signal worked out at 0.0971 normalized occupancy.
Turning to GTTCGTAA, the binding signal came to 0.0774 normalized occupancy.
As for CCGTGATC, the binding signal was 0.0778 normalized occupancy.
To CAATTTGG belongs 0.0724 normalized occupancy.
As for ACGTGGGA, the binding signal is 0.0998 normalized occupancy.
